The full ranking holds about 16,000 sequences; the median of “e-score” is about -0.044, and the highest 2% start at about 0.38. What follows is part of a selection rich in the highest values, with near analogues and random picks from the rest.

The assay addresses T1, GST-NbGlk1(82-244) (Nicotiana benthamiana).
T1 chain: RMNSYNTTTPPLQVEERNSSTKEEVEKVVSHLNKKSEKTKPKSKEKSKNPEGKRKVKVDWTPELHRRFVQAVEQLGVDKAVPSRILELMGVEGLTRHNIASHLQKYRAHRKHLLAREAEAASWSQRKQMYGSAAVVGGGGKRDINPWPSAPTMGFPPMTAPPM
The experiment in a line: protein-binding microarray; NbGlk1 is a Golden2-like transcription factor of Nicotiana benthamiana; high values mean tight binding. Conditions: protein: recombinant; tags: GST (pTH6838); dsDNA, one strand shown.
As for AATCCCAG, the binding signal was 0.342 ± 0.0163 E-score.

In the case of ACAATCCG, the binding signal stood at 0.334 ± 0.019 E-score.

With AATCTAAT, the binding signal came to 0.412 ± 0.0116 E-score.

Turning to AAGAAAAT, the binding signal was 0.34 ± 0.023 E-score.

Consider AATCACAA, for which the binding signal is 0.346 ± 0.0519 E-score.

With ATTTGCTC, the binding signal is 0.253 ± 0.0795 E-score.

Turning to ATAAAAAT, the binding signal came to 0.292 ± 0.0292 E-score.

As to CAGATATC, the binding signal was 0.4684 ± 0.00421 E-score.

As to ATTTTCCA, the binding signal is 0.294 ± 0.00656 E-score.

In the case of ATCACGAT, the binding signal is 0.29 ± 0.0315 E-score.

For the sequence ATTCTCTG, the binding signal was found to be 0.358 ± 0.0226 E-score.

Turning to AGTATCCG, the binding signal came to 0.328 ± 0.0412 E-score.

Regarding AAATATTC, the binding signal came out at 0.306 ± 0.0275 E-score.

As for ATTACCCA, the binding signal stood at 0.234 ± 0.0351 E-score.

For AAAATTTA, the binding signal worked out at 0.248 ± 0.0263 E-score.

For the sequence AGGGAGAT, the binding signal came to 0.281 ± 0.00745 E-score.

As for ATTGCAAT, the binding signal worked out at 0.305 ± 0.0598 E-score.

Turning to AAATATAG, the binding signal turned out to be 0.237 ± 0.00681 E-score.

With ATTTCCCG, the binding signal stood at 0.3088 ± 0.000826 E-score.

Turning to CAAATATC, the binding signal amounted to 0.375 ± 0.0172 E-score.

In the case of ATCTATGG, the binding signal stood at 0.205 ± 0.011 E-score.

With AATCCACA, the binding signal worked out at 0.419 ± 0.00571 E-score.

Regarding AATTTAAA, the binding signal worked out at 0.226 ± 0.0725 E-score.

Take AGGATTAT: the binding signal is 0.31 ± 0.0692 E-score.

For the sequence ATGATATC, the binding signal came to 0.4224 ± 0.000678 E-score.

For ATTCTAGA, the binding signal was 0.2 ± 0.0443 E-score.

On to ATCTCACA, for which the binding signal is 0.289 ± 0.0836 E-score.

CAATCAGG: the binding signal stood at 0.294 ± 0.0424 E-score.

AATCTTTA: the binding signal turned out to be 0.352 ± 0.0119 E-score.

With CAAATTCG, the binding signal is 0.213 ± 0.1 E-score.

Regarding AGATTTGA, the binding signal was determined as 0.327 ± 0.0876 E-score.

Turning to AAATCCAA, the binding signal was 0.426 ± 0.042 E-score.

Regarding AATCGGGT, the binding signal stood at 0.272 ± 0.0576 E-score.

Take ATCTATAC: the binding signal was 0.231 ± 0.121 E-score.

For the sequence ATACAGAA, the binding signal was 0.221 ± 0.0562 E-score.

In the case of AGATACCG, the binding signal was found to be 0.364 ± 0.0644 E-score.

With ATCGAATA, the binding signal is 0.235 ± 0.0136 E-score.

ATCATAGA: the binding signal is 0.214 ± 0.00111 E-score.

As to ATCTGCAA, the binding signal is 0.317 ± 0.0136 E-score.

On to ACTCGTAA, for which the binding signal was determined as 0.247 ± 0.062 E-score.

Turning to ATATCGAA, the binding signal worked out at 0.272 ± 0.135 E-score.

Turning to AGATTCTC, the binding signal stood at 0.4901 ± 0.00333 E-score.

As for ATTACATG, the binding signal came out at 0.293 ± 0.0579 E-score.

Turning to ATTCCGCG, the binding signal was 0.256 ± 0.00946 E-score.

Regarding AGTATCAG, the binding signal turned out to be 0.272 ± 0.0918 E-score.

Regarding CACACAGA, the binding signal came out at 0.201 ± 0.0131 E-score.

Consider ATCCGGTG, for which the binding signal worked out at 0.295 ± 0.0985 E-score.

On to ATCGAGAA, for which the binding signal is 0.236 ± 0.0184 E-score.

Turning to ATCTTGTG, the binding signal was 0.318 ± 0.0738 E-score.

In the case of AATCTGCT, the binding signal stood at 0.37 ± 0.0413 E-score.

Take ACATATCT: the binding signal was 0.344 ± 0.0128 E-score.

Regarding ACGAAATA, the binding signal stood at 0.246 ± 0.0511 E-score.

Turning to AGTAAATC, the binding signal was 0.241 ± 0.0671 E-score.

On to AAGGAGAT, for which the binding signal was found to be 0.261 ± 0.0685 E-score.

In the case of AGATTGCG, the binding signal is 0.4943 ± 0.000727 E-score.

On to AGATATTA, for which the binding signal is 0.379 ± 0.00115 E-score.

For the sequence AATTCTCT, the binding signal was determined as 0.225 ± 0.0473 E-score.

For AACGGATC, the binding signal came out at 0.25 ± 0.015 E-score.

For the sequence CAATCACA, the binding signal amounted to 0.205 ± 0.12 E-score.

On to ACTAAGAT, for which the binding signal was found to be 0.231 ± 0.0287 E-score.

For the sequence AGATATGC, the binding signal turned out to be 0.415 ± 0.012 E-score.

AGATTCTA: the binding signal is 0.4515 ± 0.00133 E-score.

For AAGCGGAT, the binding signal was found to be 0.227 ± 0.0367 E-score.

Consider ATCTCTTA, for which the binding signal was 0.337 ± 0.015 E-score.

Turning to ACGGTATC, the binding signal is 0.297 ± 0.0236 E-score.

In the case of AGATTTAG, the binding signal is 0.276 ± 0.0684 E-score.

As for AATCGAAC, the binding signal worked out at 0.213 ± 0.0388 E-score.

As to AAGTATCT, the binding signal was 0.249 ± 0.0273 E-score.

As for ACGATCTA, the binding signal was determined as 0.252 ± 0.0264 E-score.

In the case of AACGAGAT, the binding signal is 0.309 ± 0.0377 E-score.

Turning to ATACCGCA, the binding signal was determined as 0.211 ± 0.101 E-score.

Turning to AACAATCC, the binding signal is 0.244 ± 0.0442 E-score.

As to AATCCTCA, the binding signal stood at 0.376 ± 0.0245 E-score.

Consider ATCTTTCA, for which the binding signal was found to be 0.247 ± 0.0983 E-score.

Take AATTCTGT: the binding signal stood at 0.223 ± 0.0117 E-score.

AAAATCCC: the binding signal was determined as 0.41 ± 0.0189 E-score.

Consider AATATCTC, for which the binding signal was 0.391 ± 0.0345 E-score.

As for AGATTCTG, the binding signal worked out at 0.4694 ± 0.00442 E-score.

On to AAAAAAAT, for which the binding signal was found to be 0.286 ± 0.0488 E-score.

For the sequence ACGAGATA, the binding signal came to 0.2747 ± 0.00202 E-score.

As for AATCATTA, the binding signal was 0.201 ± 0.157 E-score.

Consider AATCCGTA, for which the binding signal was found to be 0.337 ± 0.0439 E-score.

For ATTACGTA, the binding signal is 0.354 ± 0.0309 E-score.

Regarding ACCAAATC, the binding signal came out at 0.406 ± 0.00414 E-score.

As for AATCTCTC, the binding signal was 0.368 ± 0.0262 E-score.

With AAGATCAG, the binding signal was found to be 0.222 ± 0.0847 E-score.

Regarding ATTCCATA, the binding signal was 0.257 ± 0.00403 E-score.

As for ACAAATCC, the binding signal is 0.337 ± 0.0192 E-score.

Regarding ATGGAATC, the binding signal was determined as 0.385 ± 0.0354 E-score.

Regarding AATCTATG, the binding signal worked out at 0.38 ± 0.0331 E-score.

AATTACGT: the binding signal was determined as 0.26 ± 0.0756 E-score.

Regarding AATCAGTA, the binding signal was 0.268 ± 0.0701 E-score.

Consider AAGCGATC, for which the binding signal is 0.294 ± 0.0444 E-score.

AGAGATTC: the binding signal came to 0.434 ± 0.028 E-score.

For AAACAGAT, the binding signal amounted to 0.229 ± 0.0973 E-score.

CAATCGTA: the binding signal stood at 0.235 ± 0.0447 E-score.

As to AGGGAAAT, the binding signal is 0.334 ± 0.0487 E-score.

Take ACAATATC: the binding signal was determined as 0.3871 ± 0.00293 E-score.

Consider CACGATCG, for which the binding signal was found to be 0.23 ± 0.0866 E-score.

In the case of ATCGCACA, the binding signal was found to be 0.256 ± 0.0485 E-score.

As to ACGTGGAT, the binding signal came to 0.283 ± 0.0431 E-score.

On to AATCCTCC, for which the binding signal worked out at 0.375 ± 0.00794 E-score.

Take ATATTGGA: the binding signal amounted to 0.241 ± 0.0475 E-score.

ATATCCCA: the binding signal came to 0.3708 ± 0.000904 E-score.

ATCTGTAG: the binding signal came out at 0.3 ± 0.055 E-score.

As for AAAGGAAT, the binding signal was 0.27 ± 0.0558 E-score.

Take AACAGATA: the binding signal came to 0.271 ± 0.00439 E-score.

Consider ATCTGGTA, for which the binding signal was 0.238 ± 0.087 E-score.

As for ATACTCAT, the binding signal is 0.264 ± 0.0418 E-score.

As for AATTGGAT, the binding signal turned out to be 0.2 ± 0.0585 E-score.

For AATCGCAT, the binding signal was 0.274 ± 0.0414 E-score.

With ATCCGGAG, the binding signal stood at 0.233 ± 0.0472 E-score.

The values are drawn from article PMC5836133, “The intracellular immune receptor Rx1 regulates the DNA-binding activity of a Golden2-like transcription factor”.
